The record followed here is PubChem BioAssay (NCI).

The panel holds about 83,000 compounds, 20% with a hit somewhere; the sample as a whole holds those more often.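 Testing used 96-well plates and a 48-hour single-concentration exposure. Example: -40 means 40% of the starting cells died.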 Values without a mark were called inactive. The source made the active and inactive calls. The calls were made as follows: active = growth percent below 10; inactive = the rest.

Among the test systems are DU-145 prostate; K-562 leukemia; MALME-3M melanoma; MDA-MB-231 breast; RXF 393 renal; SF-268 CNS; SF-295 CNS; SF-539 CNS; UACC-257 melanoma; M14 melanoma; HCT-15 colon; HT29 colon; SNB-75 CNS; SNB-19 CNS; U251 CNS; PC-3 prostate; SK-MEL-5 melanoma; UACC-62 melanoma; LOX IMVI melanoma; SK-MEL-28 melanoma.
Experiment in all cases: NCI-60 one-dose screen, 48 h (100 = growth as untreated, 0 = no growth, -100 = all killed)
Common to all, as to details: 10 µM unless noted

As for `Cc1nc2sccn2c1-c1nnc(SCc2ccccc2)o1`, the growth in the test with DU-145 prostate is 96.6%; with K-562 leukemia, 75.8%; in the test on MALME-3M melanoma, 106%; with MDA-MB-231 breast it was 98.6%; with RXF 393 renal, 78.9%; with SF-268 CNS, 105%. Further, the growth was 82.5% in the test with SF-295 CNS; 93.4% in the test with SF-539 CNS; 94% with UACC-257 melanoma; 96.7% in the test on M14 melanoma; 89.2% in the test with HCT-15 colon; 85.6% with HT29 colon. Also, the growth in the test with SNB-75 CNS was 106%; in the test on SNB-19 CNS, 80.6%; in the test on U251 CNS, 82.8%; in the test with PC-3 prostate, 82%; in the test with SK-MEL-5 melanoma it was 90%; in the test on UACC-62 melanoma, 80.2%. Further, the values for the growth with LOX IMVI melanoma and in the test with SK-MEL-28 melanoma were 92.7% and 94.8%, respectively.
Turning to `COc1ccccc1NC(=O)c1ccc(NC(=O)CCl)s1`, the growth in the test with DU-145 prostate was 41.1%; in the test with K-562 leukemia it was -8.7% (active); in the test on MALME-3M melanoma it was -4.74% (active); with MDA-MB-231 breast, -58% (active); in the test on RXF 393 renal, -56.5% (active); in the test with SF-268 CNS, 22.3%. Further, the growth in the test with SF-295 CNS was 31.9%; in the test on SF-539 CNS it was -14.1% (active); in the test on UACC-257 melanoma, 10.6%; in the test with M14 melanoma, -74.7% (active); in the test with HCT-15 colon it was -50.8% (active); in the test on HT29 colon, -66.1% (active). For the same molecule, the growth with SNB-75 CNS was 35.9%; in the test on SNB-19 CNS it was 42.1%; in the test on U251 CNS, -51.2% (active); with PC-3 prostate, -46.7% (active); with SK-MEL-5 melanoma it was -23.3% (active); in the test on UACC-62 melanoma, -83.2% (active). Further, the growth was -93.4% (active) in the test with LOX IMVI melanoma and 1.77% (active) with SK-MEL-28 melanoma.
As for `COC(=O)c1cccc(Oc2ccc(NC(=O)Nc3cc(C(F)(F)F)ccc3F)cc2)c1`, the growth in the test on DU-145 prostate was 78.8%; in the test with K-562 leukemia, 59.5%; in the test on MALME-3M melanoma, 77.7%; in the test on MDA-MB-231 breast, 40%; in the test on RXF 393 renal, 41.4%; in the test on SF-268 CNS it was 50.2%. Also, the growth is 58.8% in the test on SF-295 CNS; 34.1% with SF-539 CNS; 90.8% with UACC-257 melanoma; 84.9% in the test with M14 melanoma; 62% in the test with HCT-15 colon; 62.9% with HT29 colon. In addition, the growth was -34.1% (active) with SNB-75 CNS; 10.7% in the test with SNB-19 CNS; 40.4% in the test on U251 CNS; 69.9% with PC-3 prostate; 94.5% with SK-MEL-5 melanoma; 69.6% with UACC-62 melanoma. In addition, the growth is 79.5% with LOX IMVI melanoma and 88.7% in the test with SK-MEL-28 melanoma.
On to `Cc1nn(-c2ccccc2)c2nc(C)n(C(=O)N/N=C/c3cccc([N+](=O)[O-])c3)c(=O)c12`, for which the growth in the test on DU-145 prostate was 99.9%; in the test with K-562 leukemia, 62%; in the test with MALME-3M melanoma, -10.2% (active); with MDA-MB-231 breast, 94.7%; in the test with RXF 393 renal, 115%; in the test with SF-268 CNS, 101%. Also, the growth is 101% with SF-295 CNS; 105% with SF-539 CNS; 78.4% with UACC-257 melanoma; 80.4% with M14 melanoma; 63.5% in the test with HCT-15 colon; 88.6% in the test with HT29 colon. For the same molecule, the growth in the test on SNB-75 CNS is 75.4%; in the test on SNB-19 CNS, 94.1%; in the test with U251 CNS, 93.1%; in the test on PC-3 prostate, 92.9%; with SK-MEL-5 melanoma, 90.7%; in the test with UACC-62 melanoma, 73.5%. The growth was 82.7% with LOX IMVI melanoma and 97.8% in the test with SK-MEL-28 melanoma.
`CCOc1ccc2[nH]c(=O)c(C(c3nnnn3CC3CCCO3)N3CCN(Cc4ccccc4)CC3)cc2c1` (stereo not given): the growth in the test on DU-145 prostate was 93.6%; in the test on K-562 leukemia, 111%; in the test with MALME-3M melanoma it was 65%; with MDA-MB-231 breast, 61.6%; in the test on RXF 393 renal, 58.7%; in the test on SF-268 CNS it was 55.5%. The growth with SF-295 CNS was 57.6%; with SF-539 CNS, 57.6%; in the test on UACC-257 melanoma, 113%; with M14 melanoma, 94.3%; in the test on HCT-15 colon, 99.7%; in the test on HT29 colon, 117%. Moreover, the growth was -22.2% (active) in the test with SNB-75 CNS; 38.5% in the test with SNB-19 CNS; 60.9% in the test with U251 CNS; 94% in the test on PC-3 prostate; 104% in the test with SK-MEL-5 melanoma; 76.3% in the test on UACC-62 melanoma. The growth was 87.2% in the test on LOX IMVI melanoma and 101% with SK-MEL-28 melanoma.
On to `COc1cccc(/C=C/c2nc3ccccc3c(=O)n2CC(=O)Nc2ccccc2)c1`, for which the growth was 87.8% in the test on DU-145 prostate; 93% with K-562 leukemia; 56.1% in the test with MALME-3M melanoma; -29% (active) with MDA-MB-231 breast; 0.184% (active) with RXF 393 renal; 69.5% in the test on SF-268 CNS. Further, the growth in the test on SF-295 CNS was 48.8%; in the test on SF-539 CNS, 11.8%; with UACC-257 melanoma it was 67.8%; with M14 melanoma, 47.8%; in the test with HCT-15 colon, 67.8%; in the test with HT29 colon, 58.5%. For the same molecule, the growth in the test with SNB-75 CNS is -35.9% (active); in the test on SNB-19 CNS it was 40.4%; in the test with U251 CNS, 7.15% (active); with PC-3 prostate, 76.1%; in the test on SK-MEL-5 melanoma, 73.6%; in the test with UACC-62 melanoma, 67.2%. The results for the growth with LOX IMVI melanoma and in the test on SK-MEL-28 melanoma were 26.8% and 76.5%, respectively.
On to `O=C1/C(=C/C=C/c2ccco2)SC(=S)N1CC(=S)C1C=CS(=O)(=O)C1` (stereo not given), for which the growth with DU-145 prostate is 97.4%; with K-562 leukemia, 75%; with MALME-3M melanoma, 83.3%; in the test with MDA-MB-231 breast it was 85.8%; with RXF 393 renal it was 79.4%; in the test on SF-268 CNS it was 91%. The growth in the test with SF-295 CNS was 88.9%; with SF-539 CNS it was 99%; in the test with UACC-257 melanoma, 92.3%; with M14 melanoma it was 98.9%; in the test with HCT-15 colon, 75.6%; in the test with HT29 colon, 109%. Also, the growth is 93.5% in the test on SNB-75 CNS; 95.2% in the test on SNB-19 CNS; 88.7% in the test on U251 CNS; 96.7% in the test with PC-3 prostate; 86.8% in the test with SK-MEL-5 melanoma; 74.4% with UACC-62 melanoma. For the same molecule, the growth with LOX IMVI melanoma is 66.7%; with SK-MEL-28 melanoma, 93.9%.
Regarding `CC[C@@]12CC(C(=O)OC)=C3Nc4cc5c(cc4[C@@]34CCN(C[C@H]3O[C@H]31)[C@@H]24)[C@@H]1[C@H](O5)[C@@H](O)[C@@]2(CC)CC(C(=O)OC)=C3Nc4cc(O)ccc4[C@@]34CCN1[C@@H]24`, the growth in the test with DU-145 prostate was 7.47% (active); in the test with K-562 leukemia, -8.19% (active); in the test with MALME-3M melanoma it was -39.6% (active); with MDA-MB-231 breast it was -70.4% (active); with RXF 393 renal, -98.4% (active); with SF-268 CNS, 10.3%. In addition, the growth in the test on SF-295 CNS is -63% (active); in the test with SF-539 CNS, -53.1% (active); in the test with UACC-257 melanoma, -23.5% (active); in the test on M14 melanoma, -61.4% (active); in the test on HCT-15 colon, -51.6% (active); in the test with HT29 colon, -14% (active). Besides, the growth is -34.4% (active) in the test with SNB-75 CNS; -43.8% (active) in the test on SNB-19 CNS; -57.5% (active) in the test on U251 CNS; 15.9% in the test with PC-3 prostate; -90.2% (active) in the test on SK-MEL-5 melanoma; -57.8% (active) in the test with UACC-62 melanoma. Also, the growth with LOX IMVI melanoma is -84.4% (active); in the test with SK-MEL-28 melanoma, -47.3% (active).
